Records with an inconclusive call do not appear. Values without a mark were called inactive. Calls of active or inactive are those of the source. Calls follow the shape of the dose curve; as a rule, active = well fitted curve in the direction sought with a large enough effect; inconclusive = small, poorly fitted or top-dose-only effect, or another doubt; inactive = no such curve, though single readings can be large; an effect the other way counts as inactive or inconclusive.

Potency and outcome data for 27 compounds are collected here from PubChem BioAssay (NCATS).

A short description of assay [1]: qHTS of pediatric cancer cell lines to identify multiple opportunities for drug repurposing: Primary screen for Rh18 cells (AID 1347102). Also: nearly all actives have a fitted effect of over 65% in size. Also: potency is read from the fitted curve at half-maximal effect. Put shortly: (§1)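 Viability after 48 h compound treatment at 37C, 500-1,000 cells/well, read as ATP luminescence with CellTiter-Glo. Primary screens used 11-point (MIPE, 0.78 nM-46 µM) or 8-point (NPC, 0.59 nM-46 µM) final concentrations; follow-up screens used 11-point dilutions.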

Assay [2] in a line: qHTS of pediatric cancer cell lines to identify multiple opportunities for drug repurposing: Primary screen for OHS-50 cells (AID 1347103). Also: nearly all actives have a fitted effect of over 40% in size. Also: potency is read from the fitted curve at half-maximal effect. In a few lines:
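Cells (500-1,000/well) rested 5 h, then received compounds for 48 h; metabolically active cells were measured by CellTiter-Glo luminescence. Final concentrations spanned up to 46 µM (MIPE, 11-point) or 0.59 nM-46 µM (NPC, 8-point) in primary screens, 11-point in follow-ups.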

A short description of assay [3]: qHTS of pediatric cancer cell lines to identify multiple opportunities for drug repurposing: Primary screen for RD cells (AID 1347104). Also: nearly all actives have a fitted effect of over 55% in size. Also: potency is read from the fitted curve at half-maximal effect. Put shortly: (§2)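 Viability was measured as metabolically active cells after 48 hours of treatment, read by CellTiter-Glo luminescence. Compounds were tested at multiple final concentrations, giving concentration-response curves.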

Assay [4] in a line: qHTS of pediatric cancer cell lines to identify multiple opportunities for drug repurposing: Primary screen for MG 63 (6-TG R) cells (AID 1347105). Also: nearly all actives have a fitted effect of over 50% in size. In a few lines: as §2
Assay [5] in a line: qHTS of pediatric cancer cell lines to identify multiple opportunities for drug repurposing: Primary screen for control Hh wild type fibroblast cells (AID 1347106).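 Also: series mostly up to about 46 µM; a drop in luminescence marks cytotoxicity and a rise apparent proliferation; nearly all actives have a fitted effect of over 55% in size.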 In a few lines:
as §1

Assay [6] in a line: qHTS of pediatric cancer cell lines to identify multiple opportunities for drug repurposing: Primary screen for Rh30 cells (AID 1347107). Also: series mostly up to about 46 µM; nearly all actives have a fitted effect of over 75% in size. Put shortly:
as §1

Assay [7] in a line: qHTS of pediatric cancer cell lines to identify multiple opportunities for drug repurposing: Primary screen for Rh41 cells (AID 1347108).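 Also: series mostly up to about 46 µM; luminescence drop marks cytotoxic hits; nearly all actives have a fitted effect of over 70% in size.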 Put shortly:
as §2

On to `CC(=O)Nc1ccc(/C=N/NC(N)=S)cc1`, for which the Potency entry in assay [1], in assay [2], in assay [3], in assay [4] and in assay [7] was “inactive” in each case. In addition, the outcome in assay [5] and in assay [6] was inactive.

In the case of `Cc1cc(CC(=O)O)n(C)c1C(=O)c1ccc(Cl)cc1`, the Potency entry in assay [1], in assay [2], in assay [3], in assay [4] and in assay [7] was “inactive” in each case. For the same compound, the outcome in assay [5] and in assay [6] was inactive.

`Cc1ccc(C(C)C)cc2c(C)ccc1-2`: the Potency result in assay [1], in assay [2], in assay [3], in assay [4] and in assay [7] was “inactive” in each case. Further, the compound was classed as inactive in assay [5] and in assay [6].

For the compound `Cc1cc2c(cc1S(N)(=O)=O)S(=O)(=O)CCC2`, the Potency entry in assay [1], in assay [2], in assay [3], in assay [4] and in assay [7] was “inactive” throughout. Further, the compound was called inactive in assay [5] and in assay [6].

For the compound `CC(C)(O)c1ccccc1CC[C@@H](SCC1(CC(=O)O)CC1)c1cccc(/C=C/c2ccc3ccc(Cl)cc3n2)c1`, the Potency result in assay [1], in assay [2], in assay [3], in assay [4] and in assay [7] was “inactive” each time. Also, the outcome in assay [5] and in assay [6] was inactive.

Consider `C=Cc1c(C)c2cc3[nH]c(cc4nc(cc5nc(cc1[nH]2)C(C)=C5CCC(=O)O)C(CCC(=O)O)=C4C)c(C)c3C=C`, for which the Potency entry in assay [1], in assay [2], in assay [3], in assay [4] and in assay [7] was “inactive” each time. In addition, the result in assay [5] and in assay [6] was inactive.

With `C#CCN(C)Cc1ccccc1`, the Potency result in assay [1], in assay [2], in assay [3], in assay [4] and in assay [7] was “inactive” throughout. For the same compound, the outcome in assay [5] and in assay [6] was inactive.

With `O=C(O)c1ccccc1O`, the Potency result in assay [1], in assay [2], in assay [3], in assay [4] and in assay [7] was “inactive” in each case. Further, the outcome in assay [5] and in assay [6] was inactive.

Regarding `CC1(C)OC(=O)NC1=O`, the Potency entry in assay [1], in assay [2], in assay [3], in assay [4] and in assay [7] was “inactive” in each case. Also, the outcome in assay [5] and in assay [6] was inactive.

Turning to `CC[N+](CC)(CC)CCOc1ccc(/C=C/c2ccccc2)cc1`, the Potency in assay [1] is 7.5 µM (active); in assay [2] it was 3.47 µM (active); in assay [3] it was 15 µM (active).

Take `Nc1cc(=O)[nH]c(N)n1`: the Potency result in assay [1], in assay [2], in assay [3], in assay [4] and in assay [7] was “inactive” in each case. Also, the compound was called inactive in assay [5] and in assay [6].

On to `Cn1cc[nH]c1=S`, for which the Potency entry in assay [1], in assay [2], in assay [3], in assay [4] and in assay [7] was “inactive” each time. Also, the compound was classed as inactive in assay [5] and in assay [6].

`O=c1[nH]cnc2c1ncn2[C@@H]1O[C@H](CO)[C@@H](O)[C@H]1O`: the Potency entry in assay [1], in assay [2], in assay [3], in assay [4] and in assay [7] was “inactive” each time. For the same compound, the outcome in assay [5] and in assay [6] was inactive.

As for `CC1(C)Oc2ccc(C#N)cc2[C@@H](N2CCCC2=O)[C@@H]1O`, the Potency entry in assay [1], in assay [2], in assay [3], in assay [4] and in assay [7] was “inactive” each time. Further, the outcome in assay [5] and in assay [6] was inactive.

`N[C@@H](CSCCCO)C(=O)O`: the Potency result in assay [1], in assay [2], in assay [3], in assay [4] and in assay [7] was “inactive” throughout. For the same compound, the result in assay [5] and in assay [6] was inactive.

`Nc1ccc(S(=O)(=O)Nc2ccc(Cl)nn2)cc1`: the Potency entry in assay [1], in assay [2], in assay [3], in assay [4] and in assay [7] was “inactive” in each case. Besides, the compound was called inactive in assay [5] and in assay [6].

Take `Oc1cn2c(n1)Nc1ccc(Cl)c(Cl)c1C2`: the Potency result in assay [1], in assay [2], in assay [3], in assay [4] and in assay [7] was “inactive” in each case. Besides, the outcome in assay [5] and in assay [6] was inactive.

Turning to `CC1(C)[C@@H]2CC[C@@]1(C)C(=O)C2`, the Potency result in assay [1], in assay [2], in assay [3], in assay [4] and in assay [7] was “inactive” throughout. Further, the compound was called inactive in assay [5] and in assay [6].

`CC(C)(C)C(=O)C(Oc1ccc(Cl)cc1)n1ccnc1` (stereo not given): the Potency entry in assay [1], in assay [2], in assay [3], in assay [4] and in assay [7] was “inactive” throughout. In addition, the compound was classed as inactive in assay [5] and in assay [6].

Regarding `Nc1nc2c(ncn2CCC(CO)CO)c(=O)[nH]1`, the Potency result in assay [1], in assay [2], in assay [3], in assay [4] and in assay [7] was “inactive” throughout. In addition, the compound was classed as inactive in assay [5] and in assay [6].

For `O=C1O[C@H]([C@@H](O)CO)C(O)=C1O`, the Potency result in assay [1], in assay [2], in assay [3], in assay [4] and in assay [7] was “inactive” throughout. Also, the outcome in assay [5] and in assay [6] was inactive.

For the compound `O=C(O)CC(O)C(=O)O` (stereo not given), the Potency entry in assay [1], in assay [2], in assay [3], in assay [4] and in assay [7] was “inactive” each time. Further, the result in assay [5] and in assay [6] was inactive.

For `N[C@H]1C(O)O[C@H](CO)[C@@H](O)[C@@H]1O` (stereo not given in full), the Potency result in assay [1], in assay [2], in assay [3], in assay [4] and in assay [7] was “inactive” each time. The compound was classed as inactive in assay [5] and in assay [6].

With `C[C@H]1O[C@@H](n2cc(F)c(=O)[nH]c2=O)[C@H](O)[C@@H]1O`, the Potency entry in assay [1], in assay [2], in assay [3], in assay [4] and in assay [7] was “inactive” throughout. In addition, the compound was called inactive in assay [5] and in assay [6].

`CCCn1cnc2c1c(=O)n(CCCCC(C)=O)c(=O)n2C`: the Potency entry in assay [1], in assay [2], in assay [3], in assay [4] and in assay [7] was “inactive” in each case. For the same compound, the outcome in assay [5] and in assay [6] was inactive.

Regarding `C[C@@H]1CCN(C(=O)[C@H](CCCN=C(N)N)NS(=O)(=O)c2cccc3c2NC[C@H](C)C3)[C@@H](C(=O)O)C1`, the Potency result in assay [1], in assay [2], in assay [3], in assay [4] and in assay [7] was “inactive” throughout. Further, the outcome in assay [5] and in assay [6] was inactive.

`CC(C)(C(=O)O)c1ccc(C(O)CCCN2CCC(C(O)(c3ccccc3)c3ccccc3)CC2)cc1` (stereo not given): the Potency entry in assay [1], in assay [2], in assay [3], in assay [4] and in assay [7] was “inactive” throughout. Further, the compound was classed as inactive in assay [5] and in assay [6].
